# Activity calls are given as the source filed them. No rule for the calls is given here.
# Assay: Clonogenic survival assay for Identifying a Potential Treatment of Ataxia-Telangiectasia:SAR for Probe
# Conditions: ATM-null F2111 fibroblasts, NCS clonogenic survival, 14 d
# From the text: NIH Chemical Genomics Center [NCGC] NIH Molecular Libraries Probe Centers Network [MLPCN] MLPCN Grant: MH089030-01 Assay Submitter (PI): Wei Zheng and Yosef Shiloh Ataxia-telangiectasia (A-T) is a devastating and progressive disease for which, there is no cure. Although A-T is a multisystem disease, it is stereotyped characterized by its neurological symptoms such as truncal ataxia, due to cerebellar cortical degeneration of the Purkinje and granule cells. Other symptoms of A-T are telangiectasias (dilated blood vessels), primary immunodeficiency, marked sensitivity to ionizing radiation (IR), chromosomal instability and predisposition to cancer. The underlying genetic cause of A-T is null mutations in the ATM (A-T mutated) gene. ATM is a nuclear serine/threonine kinase that functions as a master regulator of the cellular responses to double strand breaks (DSBs) in the DNA. Upon activation by DSBs, ATM phosphorylates a plethora of downstream targets, including KAP-1 on […]. KAP-1 phosphorylation occurs shortly in response to DSBs and mediates global chromatin relaxation, which facilitates DSB repair. To screen for small molecules that will compensate for the loss of ATM in cells derived from A-T patients, we monitored KAP-1 phosphorylation as a readout for ATM-like activity using an AlphaLISA assay. Active compounds should protect the A-T cells from the damage by NCS treatment and form normal colonies.
# ATM null (F2111) cells are treated with various doses of the radiomimetic drug neocarzinostatin (NCS) and plated at densities of 200-5000 cells/[…]. 24 hr later the cells were either treated or not treated with Rottlerin, and 30 min later NCS was added for an additional 30 minutes. Then the medium was replaced with fresh medium and plates were incubated for 14 days until colonies could be visualized. After fourteen days, the cultures are fixed and stained and colonies scored manually. Colony survival in absence of NCS was normalized to 100% survival for each compound concentration.
smiles,measurement,setting,value
CC(=O)c1c(O)c(C)c(O)c(Cc2c(O)c3c(c(C(=O)/C=C/c4ccccc4)c2O)OC(C)(C)C=C3)c1O,survival,"at 30 µM, stronger effect = higher value",43% (active)
same,survival,"measured here: 10 ng/ml NCS, no compound",35%
same,survival,"measured here: 20 ng/ml NCS, at 30 µM, stronger effect = higher value",33%
same,survival,"measured here: 40 ng/ml NCS, at 30 µM, stronger effect = higher value",15%

# Reference: PubChem BioAssay AID504376 (National Center for Advancing Translational Sciences (NCATS), 2011)
